Among all 5,500 compounds or so, about 2,000 (36%) were called active. Roughly 18% stayed inconclusive and do not appear here. Rule as the data show it: active = normalized growth mostly below about 0.91 (no sharp cut-off); inconclusive = no clear call, values can overlap the other calls; inactive = mostly above about 0.92. This is one part of the list.
Experiment: chemical genetic growth profiling, strain panel (AID 1159580);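 also: tested at 20 µM; growth read once vehicle control cultures reached saturation at 30 °C; 1 = growth at the plate median or of vehicle wells; lower values mean less growth of the strain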
Details: growth OD
[1] = S. cerevisiae deletion strains, locus YDL101C, strain DUN1, hits give low values
[2] = S. cerevisiae deletion strains, locus YHR030C, strain SLT2, hits give low values

Measured: normalized growth

COc1ccc(-c2nc(-c3ccc(-c4ccccc4)cc3)cs2)cc1
active: S. cerevisiae deletion strains, locus YDL134C, strain PPH21, hits give low values 0.87
inactive: S. cerevisiae deletion strains, locus YAL013W, strain DEP1, hits give low values 1.03 | S. cerevisiae deletion strains, locus YBR229C, strain ROT2, hits give low values 1.01 | [1] 1.03 | S. cerevisiae deletion strains, locus YDR150W, strain NUM1, hits give low values 1 | S. cerevisiae deletion strains, locus YEL061C, strain CIN8, hits give low values 0.979 | S. cerevisiae deletion strains, locus YGR078C, strain PAC10, hits give low values 1.02 | [2] 1.08 | S. cerevisiae deletion strains, locus YHR087W, strain rtc3, hits give low values 1 | S. cerevisiae deletion strains, locus YJL187C, strain SWE1, hits give low values 0.968 | S. cerevisiae deletion strains, locus YJR043C, strain POL32, hits give low values 1.03 | S. cerevisiae deletion strains, locus YJR075W, strain HOC1, hits give low values 1.02 | S. cerevisiae deletion strains, locus YKL190W, strain CNB1, hits give low values 0.995 | S. cerevisiae deletion strains, locus YLR039C, strain RIC1, hits give low values 1.02 | S. cerevisiae deletion strains, locus YLR058C, strain SHM2 (second series), hits give low values 1.02 | S. cerevisiae deletion strains, locus YLR085C, strain ARP6, hits give low values 1.02 | S. cerevisiae deletion strains, locus YLR262C, strain YPT6, hits give low values 1.09 | S. cerevisiae deletion strains, locus YML094W, strain GIM5, hits give low values 0.999 | S. cerevisiae deletion strains, locus YMR219W, strain ESC1, hits give low values 1.01 | S. cerevisiae deletion strains, locus YMR263W, strain SAP30, hits give low values 1.01 | S. cerevisiae deletion strains, locus YNL153C, strain GIM3, hits give low values 1.02 | S. cerevisiae deletion strains, locus YNL298W, strain CLA4 (second series), hits give low values 1.09 | S. cerevisiae deletion strains, locus YNL322C, strain KRE1, hits give low values 1.01 | S. cerevisiae deletion strains, locus YNR030W, strain Alg12, hits give low values 1.02 | S. cerevisiae deletion strains, locus YPL055C, strain LGE1, hits give low values 1.01 | S. cerevisiae deletion strains, locus YPL241C, strain CIN2, hits give low values 1 | S. cerevisiae deletion strains, locus YPR135W, strain CTF4, hits give low values 1.14 | S. cerevisiae strains, strain wild type, hits give low values 1

COc1ccc(-c2cn3cc(C)ccc3n2)cc1
inactive: S. cerevisiae deletion strains, locus YAR019C, strain CDC15, hits give low values 0.98 | S. cerevisiae deletion strains, locus YBL105C, strain PKC1, hits give low values 0.975 | S. cerevisiae deletion strains, locus YBR135W, strain CKS1, hits give low values 0.97 | S. cerevisiae deletion strains, locus YBR136W, strain MEC1, hits give low values 0.978 | S. cerevisiae deletion strains, locus YBR160W, strain CDC28, hits give low values 0.971 | S. cerevisiae deletion strains, locus YDL017W, strain CDC7, hits give low values 0.987 | S. cerevisiae deletion strains, locus YDL028C, strain MPS1, hits give low values 0.986 | [1] 0.984 | S. cerevisiae deletion strains, locus YDL108W, strain KIN28, hits give low values 0.983 | S. cerevisiae deletion strains, locus YDL132W, strain cdc53, hits give low values 0.977 | S. cerevisiae deletion strains, locus YDL214C, strain PRR2, hits give low values 0.97 | S. cerevisiae deletion strains, locus YDR052C, strain DBF4, hits give low values 0.985 | S. cerevisiae deletion strains, locus YDR054C, strain cdc34, hits give low values 0.973 | S. cerevisiae deletion strains, locus YDR226W, strain ADK1, hits give low values 0.982 | S. cerevisiae deletion strains, locus YDR477W, strain SNF1, hits give low values 0.975 | S. cerevisiae deletion strains, locus YER123W, strain YCK3, hits give low values 0.953 | S. cerevisiae deletion strains, locus YER133W, strain GLC7, hits give low values 0.981 | S. cerevisiae deletion strains, locus YFL009W, strain cdc4, hits give low values 0.98 | S. cerevisiae deletion strains, locus YFL029C, strain CAK1, hits give low values 0.973 | S. cerevisiae deletion strains, locus YFR003C, strain YPI1, hits give low values 0.98 | S. cerevisiae deletion strains, locus YFR019W, strain FAB1, hits give low values 0.981 | S. cerevisiae deletion strains, locus YFR028C, strain CDC14, hits give low values 0.975 | S. cerevisiae deletion strains, locus YGR040W, strain KSS1, hits give low values 0.966 | S. cerevisiae deletion strains, locus YGR052W, strain FMP48, hits give low values 1.07 | S. cerevisiae deletion strains, locus YGR092W, strain DBF2, hits give low values 0.937 | [2] 1.01 | S. cerevisiae deletion strains, locus YHR079C, strain IRE1, hits give low values 1.02 | S. cerevisiae deletion strains, locus YHR082C, strain KSP1, hits give low values 1.04 | S. cerevisiae deletion strains, locus YHR205W, strain SCH9, hits give low values 0.963 | S. cerevisiae deletion strains, locus YIL147C, strain SLN1, hits give low values 0.983 | S. cerevisiae deletion strains, locus YJL095W, strain BCK1, hits give low values 1.02 | S. cerevisiae deletion strains, locus YJL128C, strain PBS2, hits give low values 0.943 | S. cerevisiae deletion strains, locus YJL157C, strain FAR1, hits give low values 0.968 | S. cerevisiae deletion strains, locus YJR016C, strain ILV3, hits give low values 0.979 | S. cerevisiae deletion strains, locus YJR066W, strain TOR1 (second series), hits give low values 0.995 | S. cerevisiae deletion strains, locus YJR066W, strain TOR1, hits give low values 1.06 | S. cerevisiae deletion strains, locus YKL048C, strain ELM1, hits give low values 0.957 | S. cerevisiae deletion strains, locus YKL067W, strain YNK1, hits give low values 0.976 | S. cerevisiae deletion strains, locus YKL101W, strain HSL1, hits give low values 0.961 | S. cerevisiae deletion strains, locus YKL193C, strain SDS22, hits give low values 0.978 | S. cerevisiae deletion strains, locus YKL203C, strain TOR2, hits give low values 1.05 | S. cerevisiae deletion strains, locus YLR113W, strain HOG1, hits give low values 0.923 | S. cerevisiae deletion strains, locus YLR133W, strain CKI1, hits give low values 0.956 | S. cerevisiae deletion strains, locus YLR403W, strain SFP1, hits give low values 0.96 | S. cerevisiae deletion strains, locus YML070W, strain DAK1, hits give low values 0.956 | S. cerevisiae deletion strains, locus YMR001C, strain CDC5, hits give low values 0.977 | S. cerevisiae deletion strains, locus YMR205C, strain PFK2 (second series), hits give low values 0.973 | S. cerevisiae deletion strains, locus YMR277W, strain FCP1, hits give low values 0.979 | S. cerevisiae deletion strains, locus YNL006W, strain LST8, hits give low values 0.995 | S. cerevisiae deletion strains, locus YNL020C, strain ARK1, hits give low values 0.963 | S. cerevisiae deletion strains, locus YNL161W, strain CBK1, hits give low values 0.971 | S. cerevisiae deletion strains, locus YNL183C, strain NPR1, hits give low values 1.02 | S. cerevisiae deletion strains, locus YNL207W, strain RIO2, hits give low values 0.977 | S. cerevisiae deletion strains, locus YNL222W, strain SSU72, hits give low values 0.975 | S. cerevisiae deletion strains, locus YNL307C, strain MCK1 (second series), hits give low values 0.953 | S. cerevisiae deletion strains, locus YOL078W, strain AVO1, hits give low values 0.978 | S. cerevisiae deletion strains, locus YOL136C, strain PFK27, hits give low values 0.969 | S. cerevisiae deletion strains, locus YOR061W, strain CKA2, hits give low values 0.973 | S. cerevisiae deletion strains, locus YOR119C, strain RIO1, hits give low values 1.03 | S. cerevisiae deletion strains, locus YOR231W, strain MKK1, hits give low values 0.959 | S. cerevisiae deletion strains, locus YOR329C, strain SCD5, hits give low values 0.982 | S. cerevisiae deletion strains, locus YPL031C, strain PHO85, hits give low values 0.979 | S. cerevisiae deletion strains, locus YPL153C, strain RAD53, hits give low values 0.986 | S. cerevisiae deletion strains, locus YPL204W, strain HRR25, hits give low values 0.992 | S. cerevisiae deletion strains, locus YPL209C, strain IPL1, hits give low values 0.962 | S. cerevisiae deletion strains, locus YPL256C, strain CLN2, hits give low values 0.96 | S. cerevisiae deletion strains, locus YPR025C, strain CCL1, hits give low values 0.978 | S. cerevisiae deletion strains, locus YPR106W, strain ISR1, hits give low values 0.971 | S. cerevisiae deletion strains, locus YPR111W, strain DBF20, hits give low values 0.954 | S. cerevisiae deletion strains, strain NNK1, hits give low values 0.978 | S. cerevisiae deletion strains, strain TSCII, hits give low values 0.972

Source: PubChem BioAssay AID1159580 (chemical genetic matrix, 2015)
